In PubChem BioAssay (Tox21):
Records with an inconclusive call do not appear. Values without a mark were called inactive. Activity calls are given as the source filed them. Calls follow the shape of the dose curve; as a rule, active = well fitted activation curve with a large enough effect; inconclusive = small, poorly fitted or top-dose-only effect; inactive = flat fitted curve, though single readings scatter.

Test: qHTS assay to identify small molecule phospholipidosis (PLD) inducers (AID 1259344)
Conditions: HepG2 phospholipidosis, LipidTOX Red imaging, 24 h; series mostly up to 38.3 µM; PLD induction: at the top concentration
Text: National Center for Advancing Translational Sciences [NCATS]
Drug-induced Phospholipidosis (PLD) caused by cationic amphiphilic drugs is characterized by the appearance of unicentric or multicentric-lamellar bodies when viewed under electron microscope. Electron microscopy is the gold standard method for PLD detection, however, this method is time-consuming and labor intensive, making it unsuitable for evaluating a large set of compounds. A cell-based phospholipidosis assay has been developed using the LipidTox reagent in HepG2 cells and miniaturized into a 1536-well plate format. Drug induced phospholipid accumulation is stained with the LipidTox dyes in red color which then is determined using an automated high content screening system.
HepG2 cells are dispensed at 900 cells/3 uL/well into Collagen I-coated 1536-well black-wall/clear-bottom assay plates (Greiner Bio-One, Monroe, NC) using the Multidrop Combi 8 channel dispenser (Thermo Fisher, Waltham, MA, USA). The assay plates are incubated at 37 C for 4 hours to allow the cell attachment. 3 uL of 1:500 LipidTOX Red dye is added using the dispenser, and then 23 nL compounds are added via a Wako Pintool station (Wako Automation, San Diego, CA). Amiodarone, a known PLD inducer, was used as a positive control and DMSO was used as a negative control. The assay plates were then incubated at 37 C for 24 hours.
For fixations, 4 uL of 8% paraformaldehyde fixative solution containing 10 ug/mL Hoechst 33342 in Dulbecco's phosphate-buffered saline (DPBS) is added using a Kalypsys washer/dispenser (Kalypsys, San Diego, CA, USA). After incubation at room temperature for 30 min, the assay plates are washed once with DPBS using a Kalypsys washer/dispenser. The assay plates are then sealed and stored at 4 C before imaging. The fluorescence intensities (595 nm excitation, 615 nm emission for LipidTOX; 352 nm excitation, 461 nm emission for Hoechst 33342) are measured using an ImageXpress Micro Widefield High Content Screening System (Molecular Devices, Sunnyvale, CA, USA) with a 20x Plan Fluor objective. Images are acquired for one site in each well and analyzed with the MetaXpress software (Molecular Devices) using the Transfluor module. Several algorithmic outputs, such as pit count per well, pit count per cell, pit integrated intensity per well, and pit integrated intensity per cell, are used for quantitative image analysis for PLD.
% is scaled to controls: 0 for no effect and ±100 for the full control effect; potency is read from the fitted curve at half-maximal effect.

SMILES	PLD induction	Potency
C=C1CC[C@@]2(O)[C@H]3Cc4ccc(O)c5c4[C@@]2(CCN3CC2CC2)[C@H]1O5	-0.458%	–
CCN(CCO)CCn1c(Cc2ccccc2)nc2c1c(=O)n(C)c(=O)n2C	-2.9% [at 7.66 µM]	–
CCCC(C)(COC(N)=O)COC(N)=O	-0.48%	–
CCCN1CCC[C@@H]2Cc3[nH]ncc3C[C@H]21	-0.117%	–
CCN[C@H](C)Cc1cccc(C(F)(F)F)c1	9.57% [at 78.4 µM]	–
C[C@H](CN1CCOCC1)C(C(=O)N1CCCC1)(c1ccccc1)c1ccccc1	13.1% [at 78.4 µM]	–
CC(Cc1ccccc1)NCCn1cnc2c1c(=O)n(C)c(=O)n2C (stereo not given)	5.66% [at 78.4 µM]	–
CCN(CC)CCOC(=O)C(O)(c1ccccc1)c1ccccc1	0.871%	–
S=C=S	2.12%	–
CCCN1CCC[C@@H]2Cc3nc(N)ncc3C[C@H]21	0.181%	–
Cc1ccc(Cl)c(O)c1	2.68%	–
CCCCCCC(=O)CCCCCC/C=C/C[C@@H](O)[C@H](O)[C@@](N)(CO)C(=O)O	–	inactive
CC(C)(N)Cc1ccc(Cl)cc1	13.4%	–
CC(C)(O)C(Cl)(Cl)Cl	-0.042%	–
CCC1(c2cccc(O)c2)CCCCN(C)C1 (stereo not given)	4.64% [at 15.5 µM]	–
CC[C@@H](CO)NC(=O)[C@@H]1C=C2c3cccc4[nH]cc(c34)C[C@H]2N(C)C1	16.3%	–
CC1=C2[C@H]3OC(=O)[C@@H](C)[C@@H]3CC[C@@]2(C)C=CC1=O	-0.224%	–
CCC(=O)OC1(c2ccccc2)CCN(C)CC1	-3.29% [at 19 µM]	–
CNC(=O)NC(O)C(Cl)(Cl)Cl (stereo not given)	-0.489%	–
CC(C)[N+](C)(CCC(C(N)=O)(c1ccccc1)c1ccccc1)C(C)C	1.95% [at 15.5 µM]	–

SMILES	PLD induction	Potency
COc1cc(CC(C)N)cc(OC)c1OC (stereo not given)	-5.59% [at 78.4 µM]	–
CCOC(=O)NC(C)(C)Cc1ccc(Cl)cc1	18.3% [at 1.53 µM]	–
CCC1(c2ccccc2)C(=O)N(COC)C(=O)N(COC)C1=O	-0.503%	–
CCN[C@@H](C)Cc1ccccc1	-3.21% [at 78.4 µM]	–
NC1(c2ccccc2)CCCCC1	–	8.91 µM (active)
ClC(Cl)(Cl)Cl	-2.16%	–
C[C@@H](N)[C@@H](O)c1ccccc1	-0.464% [at 15.5 µM]	–
CC(C)(C)c1cc(O)ccc1O	–	inactive
C[C@H](N)C(=O)c1ccccc1	–	inactive
NC(=O)OCCCc1ccccc1	0.0801%	–
CCC1(c2ccccc2)CCC(=O)NC1=O (stereo not given)	0.475%	–
COc1cc(CCN)cc(OC)c1OC	-5.1% [at 78.4 µM]	–
CC(=O)OCC1=C(C(=O)O)N2C(=O)[C@@H](N)[C@H]2SC1	-0.263% [at 15.5 µM]	–
CN1C(=O)COc2c(C(=O)NC3CN4CCC3CC4)cc(Cl)cc21 (stereo not given)	-0.438%	–
C=CCN1CC[C@]23CCCC[C@H]2[C@H]1Cc1ccc(O)cc13	-0.595%	–
CCC1(CC)C(=O)C=CNC1=O	-1.03%	–
CCCOC(=O)Cc1ccc(OCC(=O)N(CC)CC)c(OC)c1	-1.82%	–
N#CN	-0.408%	–
N[C@@H](Cc1ccc(Oc2cc(I)c(O)c(I)c2)c(I)c1)C(=O)O	-1.21%	–
CC1NCCOC1c1ccccc1 (stereo not given)	3.45%	–
